Data reported in the supplement of paper PMC3334620.
In all, about 33,000 sequences were measured (“E-score (-0.5 to 0.5)”: median about -0.032, highest 2% from about 0.36 on). Shown is part of a subset that was picked to be rich in the highest values.

biological target: T1, Sko1 (UniProt Q02100); test: PBM E-score (8-mer binding enrichment) (E-score (-0.5 to 0.5)); higher = stronger / more preferred TF binding; details: protein concentration: 200 nM; construct: GST-full length
T1 sequence: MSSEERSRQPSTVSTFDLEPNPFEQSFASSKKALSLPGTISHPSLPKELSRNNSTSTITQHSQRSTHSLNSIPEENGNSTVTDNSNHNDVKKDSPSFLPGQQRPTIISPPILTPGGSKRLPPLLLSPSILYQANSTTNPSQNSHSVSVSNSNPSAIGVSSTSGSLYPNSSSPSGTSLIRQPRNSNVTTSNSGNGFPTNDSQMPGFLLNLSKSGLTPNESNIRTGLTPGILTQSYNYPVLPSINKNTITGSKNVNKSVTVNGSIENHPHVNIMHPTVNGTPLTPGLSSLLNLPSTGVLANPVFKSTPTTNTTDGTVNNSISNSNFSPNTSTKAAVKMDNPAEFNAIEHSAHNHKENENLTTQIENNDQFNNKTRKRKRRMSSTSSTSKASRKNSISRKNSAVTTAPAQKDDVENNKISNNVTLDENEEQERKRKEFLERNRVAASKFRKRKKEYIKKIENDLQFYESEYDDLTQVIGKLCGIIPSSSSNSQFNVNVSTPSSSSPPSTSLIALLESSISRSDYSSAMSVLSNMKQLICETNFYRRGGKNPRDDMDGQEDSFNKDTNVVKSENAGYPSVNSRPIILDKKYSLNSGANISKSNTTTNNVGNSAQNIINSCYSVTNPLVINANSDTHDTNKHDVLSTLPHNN
Experimental: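 Universal 'all 10-mer' protein binding microarrays (Agilent AMADID 015681) probed with GST-tagged S. cerevisiae TFs (full-length or DBD) made by in vitro transcription/translation (PURExpress), about 100-200 nM. Bound TF was detected with fluorescent anti-GST. Each ungapped 8-mer (which stands for itself and its reverse complement) is scored by the PBM enrichment score (E-score), a modified Wilcoxon-Mann-Whitney statistic from -0.5 to +0.5, computed with the Universal PBM Analysis Suite. Scale: above 0.35 generally sequence-specific binding.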

Compared with AGATACCC, CTTGAAAG is lower in “PBM E-score” value: -0.0725 for the first, -0.0877 for the second.

Going from ACGACTTG to CCAGCGTC, the “PBM E-score” value falls from -0.058 to -0.229.

Going from CTAATGAC to GTAATGAC, the “PBM E-score” value rises from 0.299 to 0.399.

Compared with GTAATGAA, TACGTCCA is higher in “PBM E-score” value: 0.281 for the first, 0.404 for the second.

Compared with CACGTCCA, AACGTCCA is lower in “PBM E-score” value: 0.254 for the first, 0.245 for the second.

Compared with TACGTCTA, GACGTCAC is higher in “PBM E-score” value: 0.421 for the first, 0.487 for the second.

First: GACGTCCC
Second: AACGTCTA
The “PBM E-score” value of the first is lower: 0.217 for the first, 0.239 for the second.

First: GACGTCCA
Second: GACGTCTA
The “PBM E-score” value of the first is lower: 0.331 for the first, 0.358 for the second.

First: AACGTCAA
Second: CACGTCTA
The “PBM E-score” value of the first is higher: 0.424 for the first, 0.314 for the second.

First: GACGTCGC
Second: ATTGTTGC
The “PBM E-score” value of the first is higher: 0.334 for the first, 0.236 for the second.

Going from ACAGGAGT to CCCACTGC, the “PBM E-score” value falls from -0.0316 to -0.115.

First: ATGCGCCA
Second: ATAAGACG
The “PBM E-score” value of the first is lower: -0.00554 for the first, 0.115 for the second.

Compared with CACGTCTG, TTCGTCAA is higher in “PBM E-score” value: 0.23 for the first, 0.297 for the second.

First: TACGTCAA
Second: AACGTCGG
The “PBM E-score” value of the first is higher: 0.479 for the first, 0.182 for the second.

Compared with AACGTCAG, CACGTCAA is lower in “PBM E-score” value: 0.429 for the first, 0.426 for the second.

Going from CCCGTCAA to AACGTCTG, the “PBM E-score” value rises from -0.0876 to 0.239.

Compared with TCCGTCAA, CACGTCAG is higher in “PBM E-score” value: 0.0302 for the first, 0.462 for the second.

Going from CCCGTCAG to CCTGTGCC, the “PBM E-score” value falls from -0.214 to -0.224.

Going from GCGACGCC to ATAGGTGC, the “PBM E-score” value falls from -0.0621 to -0.114.

Compared with ATCCATGG, GAGATCAC is higher in “PBM E-score” value: -0.237 for the first, 0.00833 for the second.

Going from AAGCAAGA to AGTTGTGA, the “PBM E-score” value rises from 0.0771 to 0.0903.

Compared with CACGATGG, CGTGGCGA is higher in “PBM E-score” value: -0.0649 for the first, 0.0528 for the second.

Compared with AACGTCAT, AACGTCGT is lower in “PBM E-score” value: 0.493 for the first, 0.247 for the second.

First: AACGTCAC
Second: AACGTCTC
The “PBM E-score” value of the first is higher: 0.471 for the first, 0.111 for the second.

First: AACGTCCT
Second: GACGTCTC
The “PBM E-score” value of the first is lower: 0.0619 for the first, 0.384 for the second.

Compared with GCCGTCAA, AACGTCCC is higher in “PBM E-score” value: -0.081 for the first, -0.0499 for the second.

Going from AGCGTCAC to CACGTCTC, the “PBM E-score” value falls from 0.252 to 0.134.

First: GACGTCAA
Second: ACGGTTTA
The “PBM E-score” value of the first is higher: 0.47 for the first, -0.0562 for the second.

Compared with CTCCAGGA, CGTGGTAC is higher in “PBM E-score” value: -0.0718 for the first, 0.213 for the second.

Going from ACCCGCGG to CAGCGAGG, the “PBM E-score” value falls from -0.0735 to -0.233.

First: TCGGGCAA
Second: ATCCTGTC
The “PBM E-score” value of the first is lower: -0.0812 for the first, -0.0275 for the second.

Going from CAAATATC to CAGGGTCG, the “PBM E-score” value falls from 0.109 to -0.241.

First: GTCGGTGA
Second: ACAACTAG
The “PBM E-score” value of the first is higher: 0.049 for the first, -0.00944 for the second.

First: GGCGTCAA
Second: TGCGTCAA
The “PBM E-score” value of the first is lower: 0.235 for the first, 0.377 for the second.

First: CACGTCGC
Second: CACGTCCC
The “PBM E-score” value of the first is higher: 0.235 for the first, 0.00358 for the second.

First: TGCGTCCA
Second: CACGTCAC
The “PBM E-score” value of the first is lower: 0.155 for the first, 0.482 for the second.

First: GGTGAGCA
Second: AATTTAGC
The “PBM E-score” value of the first is lower: -0.0791 for the first, 0.187 for the second.

Going from GCCTGATA to TAAGGGAA, the “PBM E-score” value rises from -0.0647 to 0.108.

Compared with AAGACGGC, GAGACGTA is higher in “PBM E-score” value: -0.219 for the first, 0.394 for the second.

Compared with AAGACGGA, GAGACGGA is higher in “PBM E-score” value: -0.0952 for the first, -0.0605 for the second.

Compared with AAGACGAC, CAGACGTA is higher in “PBM E-score” value: 0.0714 for the first, 0.387 for the second.

First: CAGACGCA
Second: AAGACGTG
The “PBM E-score” value of the first is lower: 0.055 for the first, 0.291 for the second.

First: AAGACGTA
Second: GAGACGAA
The “PBM E-score” value of the first is higher: 0.454 for the first, -0.0289 for the second.

Compared with CAGACGTC, AAGACGTC is higher in “PBM E-score” value: 0.322 for the first, 0.419 for the second.

Going from AGTCCTTC to TCCGAACA, the “PBM E-score” value rises from -0.375 to -0.124.

Going from CAATCTGG to AGTACTCG, the “PBM E-score” value rises from -0.104 to 0.0859.

Going from AGCTTAGG to CTTCGGTC, the “PBM E-score” value rises from -0.198 to -0.0632.

Compared with CCTGTGTA, GTCGGAAC is lower in “PBM E-score” value: -0.0155 for the first, -0.0708 for the second.

First: AGTAGTAC
Second: CGTAGTAC
The “PBM E-score” value of the first is lower: 0.173 for the first, 0.372 for the second.

Going from CGTAGTAG to AGGGTTGG, the “PBM E-score” value falls from 0.309 to 0.0955.

First: ATGTAATC
Second: AAGTAATG
The “PBM E-score” value of the first is higher: 0.313 for the first, 0.0878 for the second.

Compared with ATGTAATG, ACGTAATG is higher in “PBM E-score” value: 0.321 for the first, 0.492 for the second.

Going from CCGTAATC to ACGTAATC, the “PBM E-score” value rises from 0.111 to 0.492.

Compared with AGGCCGCC, CTTCCCGC is higher in “PBM E-score” value: -0.182 for the first, -0.0138 for the second.

Going from CACCTTCG to ATCTTGCC, the “PBM E-score” value rises from -0.136 to -0.0574.

Compared with GTCGAACA, ATTGCGTC is higher in “PBM E-score” value: -0.00814 for the first, 0.414 for the second.

Going from GTTGCGTA to ATTGCGTA, the “PBM E-score” value rises from 0.422 to 0.472.

Going from CTTGCGTC to ATTGCGTG, the “PBM E-score” value rises from 0.27 to 0.419.

Going from GCTGCGTA to ACTGCGTA, the “PBM E-score” value rises from 0.308 to 0.343.

Compared with GTTGCGGA, ATTGCGCC is lower in “PBM E-score” value: 0.0145 for the first, -0.0972 for the second.

Going from ATTGCGCA to ACTGCGTG, the “PBM E-score” value falls from 0.251 to 0.131.

Compared with ATTGCGAG, GAGCAGAC is lower in “PBM E-score” value: -0.0027 for the first, -0.0861 for the second.

First: GTGTCCCA
Second: AGCCAGCT
The “PBM E-score” value of the first is higher: -0.0921 for the first, -0.097 for the second.

Compared with ATGAATTC, CACAGTCA is lower in “PBM E-score” value: 0.0634 for the first, -0.095 for the second.

Going from ATAATAGC to GCGGTCCA, the “PBM E-score” value falls from 0.0417 to -0.323.

Going from ATTCAGCA to CTTGCGGA, the “PBM E-score” value falls from 0.00168 to -0.261.

Going from CCTGCGTA to CTTGCGTA, the “PBM E-score” value rises from 0.315 to 0.423.

Compared with CGTTGAGA, AGCATCCA is lower in “PBM E-score” value: 0.0138 for the first, -0.238 for the second.

First: AAAAATCC
Second: CGTATGTC
The “PBM E-score” value of the first is lower: -0.162 for the first, 0.321 for the second.

Going from CGTATGGC to AGTATGTA, the “PBM E-score” value falls from 0.348 to 0.0841.

Compared with ATTATGTC, CGTATGTA is higher in “PBM E-score” value: 0.336 for the first, 0.367 for the second.

First: ATTATGTA
Second: CGTATGAC
The “PBM E-score” value of the first is lower: 0.398 for the first, 0.445 for the second.

First: AGTATGAA
Second: GGTATGAC
The “PBM E-score” value of the first is lower: 0.0617 for the first, 0.183 for the second.

Going from CGTATGAA to ATTATGTG, the “PBM E-score” value falls from 0.361 to 0.266.

Compared with CGTATGAG, CCACATCA is lower in “PBM E-score” value: 0.267 for the first, 0.175 for the second.

Compared with GAGATCGA, ATCACTCA is higher in “PBM E-score” value: 0.0574 for the first, 0.0754 for the second.

First: GAGCTAGA
Second: CCTGTTCA
The “PBM E-score” value of the first is higher: -0.11 for the first, -0.203 for the second.

Compared with AAGCATAG, AGAGCAGG is higher in “PBM E-score” value: -0.128 for the first, -0.126 for the second.

Compared with CATCGCCG, AAACAGCC is lower in “PBM E-score” value: -0.137 for the first, -0.17 for the second.

Compared with GCTATACC, AAATCCCC is lower in “PBM E-score” value: -0.171 for the first, -0.238 for the second.

First: GGTAGATA
Second: AGTATGAG
The “PBM E-score” value of the first is lower: 0.0735 for the first, 0.129 for the second.

First: AGTATGAC
Second: AGTATGAT
The “PBM E-score” value of the first is higher: 0.376 for the first, 0.286 for the second.

Going from AACCTACC to CTAGGGTA, the “PBM E-score” value rises from -0.193 to -0.161.

Going from CAGTGAGA to CGTAATTC, the “PBM E-score” value rises from 0.0132 to 0.435.

Compared with AGTAATTC, CGTAATTA is higher in “PBM E-score” value: 0.169 for the first, 0.439 for the second.

First: CATAATTC
Second: GGTAATTA
The “PBM E-score” value of the first is lower: 0.238 for the first, 0.239 for the second.

For AGTAATTA, the “PBM E-score” value was 0.263.
